The full list was thinned out, with hits kept by preference.
Tgondii IFNg: inhibitors of Toxoplasma gondii growth with IFN-gamma; Toxoplasma gondii growth in IFN-gamma-treated host cells; stronger effect = lower value; activity change, negative = inhibition, % (no concentration beside the values); 3.8% of 69,000 active; AID 1259416; in the data active = activity change below about -70%, passing the limit was not always enough;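 note: host cells are HeLa cells infected with Toxoplasma gondii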
Numbers without * were called inactive; i = inactive; ! = a repeat was not active.

SMILES	Tgondii IFNg
Cc1cnn(Cc2nc(-c3ccc(NC(=O)c4sccc4C)cc3)oc2C)c1	-51.3
COc1cncc(C(=O)Nc2ccc(Cl)cc2)c1	30.3
O=C(NC[C@@H]1[C@@H](c2ccccc2)[C@H](CO)N1Cc1ccccn1)C1CCCC1	-12.1
OCCn1cc(-c2ccc3c(c2)CC/C3=N\O)c(-c2ccncc2)n1	-78.2*!
Cc1nnsc1CN(C)C(=O)Cc1cc2c(cc1Cl)OCCO2	-12.7
Cc1nc2n(c(=O)c1CCN1CCC(c3noc4cc(F)ccc34)CC1)CCCC2O (configuration not stated)	22.8
Cc1cc(C)cc(Nc2nc(-c3nnc(-c4ccccc4)o3)nc3ccccc23)c1	42.1
CC1=NN(C)C(=O)/C1=N\OC(=O)c1ccc(Cl)cc1	-23.6
c1coc(Cn2ccnc2-c2ccc(-c3ccn[nH]3)o2)c1	4.2
CCn1c(=O)c(C(=O)Nc2ccccc2OC)c(O)c2ccccc21	70.1
O=C(c1ccncc1)N1CCc2c([nH]c3ccccc23)C1c1ccc(Cl)cc1 (configuration not stated)	-88.4*
CC(C)n1nc2c(cc1=O)CN(C(=O)c1ccc3c(c1)OCO3)CC2	-80.3*
CCn1c(CN2CC[C@@H](c3sccc3C)[C@H](O)C2)nc2ccccc21	10.9
CC1CCN(CCCC(=O)c2ccc(F)cc2)CC1	11.8
Cn1ccnc1CN1CCC(c2ccnc(-c3cccc(O)c3)c2)C1 (configuration not stated)	0.5
CCOCC1CN(CC2CCOCC2)Cc2cn(C)nc21 (configuration not stated)	-2.9
Cc1cc(=O)n(CC(=O)NCCN2C(=O)CSC2=O)c2ccccc12	9.9
Cc1c(C(=O)NCCNc2ccccn2)cnn1C	-5.2
CCN(CC)c1ncnc2c1cnn2CC(=O)NCc1ccc(F)cc1F	-104.2*
C[C@H]1CN([C@@H](C)CO)C(=O)Cc2cc(NC(=O)C3CCCCC3)ccc2O[C@@H]1CN(C)Cc1ccc(Cl)c(Cl)c1	-40.0
CCC1(CC)NC(=O)N(CC(=O)Nc2nc(-c3cc(C)sc3C)cs2)C1=O	10.6
CCCc1cc(C2CCCCCN2Cc2cn(CC)nc2C)no1 (configuration not stated)	31.3
CCOc1ccccc1NC(=O)c1c(O)c2cccnc2n(-c2cccc(F)c2)c1=O	100.4
Cc1ccc(C(=O)Nc2ccc(N3CCC(C(N)=O)(N4CCCCC4)CC3)c(C(=O)O)c2)cc1	-0.5
Cc1cc(C)n(C(C)CNC(=O)c2ccc(NC(=O)C3CCC3)cc2)n1 (configuration not stated)	5.0
SMILES	Tgondii IFNg
CCc1nc(C)c(C(=O)N(C)Cc2snnc2C)o1	-27.1
Cc1cc(C)nc(NCCC(=O)N2CCc3cc(Cl)ccc32)n1	3.3
CC(C)N(C(=O)NC(=O)c1csnn1)C(C)C	12.4
O=C(O)c1ccc(-c2cccc(-n3cccn3)c2)o1	-44.6
Cn1nnnc1SCC(=O)N1CCOCC1	-2.5
CN(C)CC/C=C1\c2ccccc2Sc2ccc(Cl)cc21	-77.1*!
Cc1oc(-c2ccc(NC(=O)c3ccccc3Cl)cc2)nc1Cn1cccn1	-100.0*
O=C(NCCNc1nccc(C2CCCC2)n1)c1ccncc1	-34.4
FC(F)(F)c1cc(-c2ccc(-c3ccn[nH]3)o2)cc(C(F)(F)F)c1	-105.7*
COc1ccc(-c2nnc(-c3nc(NCc4ccc(C)cc4)c4ccccc4n3)o2)cc1	-3.6
CCOc1ccc(-n2cnnc2)cc1-n1cccc1	-74.4*
O=C(c1cccs1)N(C(=O)c1cccs1)c1nnc(-c2ccco2)c(-c2ccco2)n1	-29.1
COc1ccc(C(=O)N2CCc3c([nH]c4ccccc34)C2c2ccc(C)cc2)cc1 (configuration not stated)	i
C[C@@H]1CN([C@H](C)CO)S(=O)(=O)c2ccc(-c3ccncc3)cc2O[C@H]1CN(C)S(C)(=O)=O	-104.1*
O=c1[nH]c2cc(Cl)c(Cl)cc2[nH]c1=O	-72.1*
Cc1onc(-c2ccccc2)c1CNC(=O)c1ccccc1	29.2
Cc1ccc2c(c1C)-n1cccc1C1(CCN(C(=O)C3CCCCC3)CC1)N2	-1.2
COc1cccc(C(=O)N2CCN(S(=O)(=O)c3cc4c5c(c3)CCN5C(=O)CC4)CC2)c1	6.4
COC(=O)[C@@H]1C[C@H](NS(=O)(=O)c2c(C)cc(OC)c(C)c2C)CN1C	19.8
CCSc1nsc(NC(=O)CN2CCC(Oc3cccc(F)c3)CC2)n1	12.3
O=C(NCc1cccs1)C1CC(=O)N(c2ccc(OCC(=O)N3CCCC3)cc2)C1 (configuration not stated)	-10.5
Cc1nn(Cc2nc(-c3ccc(NC(=O)c4ccc(C#N)cc4)cc3)oc2C)c(C)c1C	183.9
C/C=C/c1ccc([C@H]2[C@@H](CO)N(S(=O)(=O)CC)[C@@H]2CN(C)C(=O)CC)cc1	2.6
Cc1cc(C(=O)N(C/C=C/c2ccccc2)CCO)ccc1Cl	1.9
CC1(C)NC(=O)N(Cc2ccc(N)cc2)C1=O	27.0
SMILES	Tgondii IFNg
c1csc(-c2[nH]ncc2CN2CCC3(CC2)Nc2ccccc2C2=NCCN23)c1	5.8
COc1cccc2c1C(=O)c1c(O)c3c(c(O)c1C2=O)C[C@@](O)(C(=O)CO)C[C@@H]3O[C@H]1C[C@H](N)[C@@H](O)[C@H](C)O1	-83.9*
C[C@@H]1CN([C@H](C)CO)C(=O)c2cc(C#Cc3ccccc3)cnc2O[C@@H]1CN(C)C(=O)c1ccccc1	17.0
O=C(NCC(O)c1ccccc1)c1ccc(NC(=O)C2CCC2)cc1 (configuration not stated)	7.4
COc1cc(NC(=O)COc2nc(C)nc3ccccc23)cc(OC)c1OC	-4.5
C[C@H]1CN([C@@H](C)CO)C(=O)c2cc(C#CC3(O)CCCC3)cnc2O[C@@H]1CN(C)S(=O)(=O)c1cccc(F)c1	-112.0*
Cc1ccc(NC(=O)c2ccc(-n3cnnc3)cc2)cc1S(=O)(=O)NC(C)C	13.1
CC(C)c1ccc(S(=O)(=O)N2CCC3(CC2)NCCN=C3NC2CCCC2)cc1	-0.3
CC(C)[C@H](C(=O)Nc1ccc(C(=O)NO)cc1)c1ccccc1	-82.8*
O=S(=O)(Cc1ccccc1)N1CCN(c2nc3ccccc3s2)CC1	-16.2
C=CCOc1ccc2c(=O)cc(C(=O)OCC)oc2c1CCC	-2.8
CC1Cc2cc(C(=O)N3CCC(c4nc5cnccn5c4NC(C)(C)C)CC3)ccc2O1 (configuration not stated)	-46.4
O=C(Cn1c(C2CC2)nc2ccccc21)N1CCCC1c1ccccn1 (configuration not stated)	0.7
CN1c2ccc(-c3cccc(C#N)c3)cc2[C@@H]2[C@@H](CCN2C(=O)Cc2ccccn2)[C@@H]1CO	-54.4
COc1ccc(C2c3[nH]c4ccccc4c3CCN2C(=O)CCC2CCCC2)cc1 (configuration not stated)	-55.4
CCN1c2cc(C)ccc2-n2cccc2C12CCN(C(=O)Nc1cccc(OC)c1)CC2	-59.3
O=C(c1ccccc1)N1CCC(c2cncc(-c3cccc(C(F)(F)F)c3)n2)CC1	3.2
NC(=O)CCC1NC(=O)C(Cc2ccccc2)NC(=O)C(Cc2ccc(O)cc2)NC(=O)CCSSCC(C(=O)N2CCCC2C(=O)NC(CCCN=C(N)N)C(=O)NCC(N)=O)NC(=O)C(CC(N)=O)NC1=O (configuration not stated)	6.6
COc1ccc(C2CN=NC23CSc2ccccc2C3=O)cc1 (configuration not stated)	-81.7*
COc1ncc(C(=O)N2CCOC(c3ccc(Cl)c(Cl)c3)C2)cn1 (configuration not stated)	-15.0
Cc1cccc(Nc2nc(C(=O)NC3CCCCCCC3)nc3ccccc23)c1	-83.4*

Compound activity: PubChem, Broad Institute
